Measured values: the supplement of paper PMC4723716
Whole data set: some 3,600 compounds, median “viability index relative to DMSO control” near 0.81, cut for the lowest 2% near 0.13. For the sample, the lowest values were picked, then their nearest neighbours and some compounds at random.

Test system: Plasmodium falciparum NF54 stage V gametocytes
Assay: viability index relative to DMSO control (fraction); higher = less gametocyte killing
Settings: 1.25 µM, incubation time: 72 h
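Note: Saponin-lysis sexual stage assay in serum-free medium: MitoTracker Red CMXRos staining plus saponin, high-content imaging, particle count per well divided by plate mean of DMSO wells.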

Question: For CCCC(=O)N1CCN(c2nc(Cc3ccccc3)c3c(c2C#N)CC(C)(C)OC3)CC1, which viability index is on record?
Answer: 0.568

Question: With CCOc1cc([N+](=O)[O-])cc(C=Nc2cccc(NC(=O)c3ccco3)c2)c1O as the compound, how does the viability index read?
Answer: 0.989

Question: COCCCNC(=O)C=Cc1ccc(C(C)C)cc1 was tested. Which viability index did it give?
Answer: 0.976

Question: For CC(=O)N(C1=C(N2CCCC2)C(=O)c2ccccc2C1=O)c1cccc(F)c1, which viability index is on record?
Answer: 1

Question: How did the viability index turn out when S=C(NN=Cc1ccccn1)NC1CC2CC1C1C=CCC21 (stereo unspecified) was run?
Answer: 0.397

Question: Which viability index does the source give for Cc1oc2c(c1C(=O)NC1CCS(=O)(=O)C1)C(=O)c1ccccc1C2=O (stereo unspecified) here?
Answer: 0.0502

Question: CCCOC(=O)C1=C(C)NC2=C(C(=O)CC(c3ccc(OC)c(OC)c3)C2)C1c1ccc([N+](=O)[O-])cc1 (stereo unspecified) was tested. Which viability index did it give?
Answer: 0.514

Question: With COc1ccc2nc(Nc3nc(-c4ccccn4)cs3)sc2c1 as the compound, how does the viability index read?
Answer: 0.331

Question: N=c1c2c(n(Cc3ccccc3)c3c1CCC3)CCC2 was tested. Which viability index did it give?
Answer: 0.87

Question: Which viability index does the source give for COc1ccccc1/C=C/CN1CCN(c2ccccn2)CC1 here?
Answer: 1.15

Question: For Cc1ccnc(Nc2nc(-c3c(C)nc4sccn34)cs2)c1, which viability index is on record?
Answer: 0.822

Question: How did the viability index turn out when O=C(Cc1ccc(Cl)cc1)NNS(=O)(=O)c1ccc([N+](=O)[O-])cc1 was run?
Answer: 0.939

Question: For Cc1ccnc(Nc2nc(-c3ccc(Cl)cc3)cs2)c1, which viability index is on record?
Answer: 0.938

Question: For O=[N+]([O-])c1ccc2nc(NC3CCCCC3)c(NC3CCCCC3)nc2c1, which viability index is on record?
Answer: 0.86

Question: Cc1ccc2ccc3ccc(C)nc3c2n1 was tested. Which viability index did it give?
Answer: 0.0302

Question: For CC1CCN(c2nncc3ccccc23)CC1, which viability index is on record?
Answer: 0.777

Question: With CC(=O)c1ccc(N2CCN(Cc3cc(-c4ccnc5cc(Cl)ccc45)ccc3O)CC2)cc1 as the compound, how does the viability index read?
Answer: 0.433

Question: How did the viability index turn out when O=[N+]([O-])c1ccc(N2CCN(C(=S)Nc3ccccc3)CC2)cc1 was run?
Answer: 0.967

Question: For CC(=O)N(C1=C(N2CCCC2)C(=O)c2ccccc2C1=O)c1ccc(I)cc1, which viability index is on record?
Answer: 0.879

Question: How did the viability index turn out when CC(=O)N(C1=C(N2CCOCC2)C(=O)c2ccccc2C1=O)c1cc(C)cc(C)c1 was run?
Answer: 0.0695

Question: Which viability index does the source give for COc1ccccc1NC(=O)C(=O)NCCc1ccc(OC)c(OC)c1 here?
Answer: 0.413

Question: Which viability index does the source give for CC(NC(=O)C(=O)N1CCCCC1)C(c1cccs1)N1CCOCC1 (stereo unspecified) here?
Answer: 0.787

Question: For COc1cc2c(cc1OC)C(COc1ccc(F)cc1)N(C(=O)c1ccc(OC(C)C)cc1)CC2 (stereo unspecified), which viability index is on record?
Answer: 0.66

Question: For CC(=O)N(C1=C(N(C)C)C(=O)c2ccccc2C1=O)c1cccc(F)c1, which viability index is on record?
Answer: 0.0612

Question: Which viability index does the source give for CC(C)c1nc(N2CCN(C(=S)NCc3ccccc3)CC2)c(C#N)c2c1COC(C)(C)C2 here?
Answer: 0.0888

Question: How did the viability index turn out when C=CCOC(=O)C1=C(C)N2CCSC2=C(C#N)C1c1ccco1 (stereo unspecified) was run?
Answer: 1.13

Question: For Cc1cc(Nc2cccc([N+](=O)[O-])c2)nc2cc(O)ccc12, which viability index is on record?
Answer: 0.819

Question: How did the viability index turn out when CCn1c(C=CN(C)c2ccccc2)[n+](CC)c2cc(Cl)ccc21 was run?
Answer: 1

Question: How did the viability index turn out when O=C(Nc1ccc(-c2nc3ccccc3[nH]2)cc1)c1ccc(-c2cccc([N+](=O)[O-])c2)o1 was run?
Answer: 0.751

Question: CCOC(=O)c1c(-c2ccccc2)oc2c1C(=O)c1ccccc1C2=O was tested. Which viability index did it give?
Answer: 0.461

Question: For COc1ccc(C(OCCS(=O)(=O)CCO)(c2ccccc2)c2ccc(OC)cc2)cc1, which viability index is on record?
Answer: 0.0248

Question: With CNC1=C(N(Cc2ccc(Cl)c(Cl)c2)C(C)=O)C(=O)c2ccccc2C1=O as the compound, how does the viability index read?
Answer: 0

Question: How did the viability index turn out when CCOC(=O)C1=C(C)NC2=C(C(=O)C(C(=O)OCC)C(c3ccc(OC)cc3)C2)C1c1ccc(OC)c(OC)c1 (stereo unspecified) was run?
Answer: 0.683

Question: For COc1ccc(NC(=O)C2c3ccccc3C(=O)N(CC(C)C)C2c2cccs2)cc1OC (stereo unspecified), which viability index is on record?
Answer: 0.0723

Question: For O=C(c1ccc([N+](=O)[O-])cc1)c1ccc(Cl)c(Cl)c1, which viability index is on record?
Answer: 0.574

Question: Which viability index does the source give for CC1=C(C(=O)OC2CCCCC2)C(c2ccc(F)c(F)c2)C2=C(CCCC2=O)N1 (stereo unspecified) here?
Answer: 0.855

Question: Cc1cc(N2CCCCC2)nc2ccc(NC(=O)c3cccc([N+](=O)[O-])c3)cc12 was tested. Which viability index did it give?
Answer: 0.787

Question: Which viability index does the source give for N=C1NC(=O)C(=CC=Cc2ccc([N+](=O)[O-])o2)S1 here?
Answer: 0.0408

Question: Which viability index does the source give for FC(F)(F)c1ccc(Nc2nnnc3ccccc23)cc1 here?
Answer: 1.04

Question: How did the viability index turn out when O=C(Nc1ccc(F)c(F)c1)c1ccccc1[N+](=O)[O-] was run?
Answer: 1.03

Question: How did the viability index turn out when O=[N+]([O-])c1cccc(Cl)c1N1CCN(S(=O)(=O)Cc2ccccc2)CC1 was run?
Answer: 1

Question: N#Cc1cc2nc3c(nc2cc1C#N)-c1ccccc1C3=O was tested. Which viability index did it give?
Answer: 0.0308

Question: COc1cc(C(c2c(C)n(C)n(-c3ccccc3)c2=O)c2c(C)n(C)n(-c3ccccc3)c2=O)cc(Cl)c1OCc1ccccc1 was tested. Which viability index did it give?
Answer: 0.699

Question: For CCN1CCC(NC2CCCc3c2[nH]c2ccc([N+](=O)[O-])cc32)CC1 (stereo unspecified), which viability index is on record?
Answer: 1.07

Question: How did the viability index turn out when O=C(Nc1ccc(-c2nc3cc(NC(=O)C(c4ccccc4)c4ccccc4)ccc3[nH]2)cc1)C(c1ccccc1)c1ccccc1 was run?
Answer: 0.908

Question: With C=CCSc1nnc2c(n1)[nH]c1ccc(OCC)cc12 as the compound, how does the viability index read?
Answer: 0.656

Question: With CN(C)CCCNc1c2ccccc2nc2ccccc12 as the compound, how does the viability index read?
Answer: 0.0224

Question: How did the viability index turn out when CC1CCc2c(sc(NC(=O)c3ccccc3F)c2C(=O)NCc2ccccc2)C1 (stereo unspecified) was run?
Answer: 1.42

Question: Which viability index does the source give for O=C(Nc1ccc(-c2nc3ccccc3[nH]2)cc1)c1ccc(-c2ccc(Cl)cc2)o1 here?
Answer: 0.725

Question: How did the viability index turn out when CC(C)CN1C(=O)c2ccccc2C(C(=O)Nc2ccc(C(C)C)cc2)C1c1cccs1 (stereo unspecified) was run?
Answer: 0.281

Question: CC(NCCCN(C)C)c1cc(C(C)(C)C)cc2c1CCC2(C)C (stereo unspecified) was tested. Which viability index did it give?
Answer: 0.283
